# Screens: PubChem BioAssay, The Scripps Research Institute Molecular Screening Center
# PAFAH2 FP inh: PAFAH2 enzyme inhibitors, primary screen, biochemical, fluorescence polarization, human | AID 492956, 2010 | hit rate 0.99% among 340,000 | recombinant PAFAH2, FP-rhodamine activity probe | Platelet-activating factor acetylhydrolase 2, cytoplasmic (Homo sapiens), Q99487 | inhibition, % at 3.39 µM;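 active = inhibition above the mean over all tested compounds plus 3 SD, cut at about 30% in these data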;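 note: inhibitors block probe labeling of enzyme so polarization drops; 0% = enzyme with DMSO and 100% = wells lacking PAFAH2 protein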
# Fam108B counter: mouse Fam108B serine hydrolase inhibitors, primary screen, counter-screen for RBBP9 inhibitor project, biochemical, fluorescence polarization. recombinant Fam108B, FP-Rh probe fluorescence polarization. hit rate 0.33% among 300,000. AID 1947, 2009. inhibition, % at 9.51 µM;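 active = inhibition above the screen mean inhibition plus 3 SD, computed separately per campaign, cut at about 18% in these data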;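 note: inhibitors lower polarization as less probe binds the enzyme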
# PAFAH1B3 inh: PAFAH1B3 enzyme inhibitors, primary screen, biochemical, fluorescence polarization, human. Platelet-activating factor acetylhydrolase IB subunit alpha1 (Homo sapiens), Q15102. recombinant PAFAH1B3, FP-rhodamine probe. hit rate 0.28% among 340,000. AID 492972, 2010. inhibition, % at 3.39 µM;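 active = inhibition above the screen-wide average of all tested compounds plus 3 SD, cut at about 25% in these data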;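 note: 0% = enzyme with DMSO only and 100% = wells lacking PAFAH1B3 protein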
# Target sequence (Q15102 whole entry, looked up): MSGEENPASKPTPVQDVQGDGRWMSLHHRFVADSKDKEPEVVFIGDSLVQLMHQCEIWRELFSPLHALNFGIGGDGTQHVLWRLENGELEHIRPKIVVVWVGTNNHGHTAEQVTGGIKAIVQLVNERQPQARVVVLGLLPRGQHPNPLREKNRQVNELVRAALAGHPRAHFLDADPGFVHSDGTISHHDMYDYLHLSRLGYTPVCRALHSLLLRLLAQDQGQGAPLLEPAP
# pPAFAH FP inh: pPAFAH enzyme inhibitors, primary screen, biochemical, fluorescence polarization, human. recombinant pPAFAH, FP-rhodamine probe fluorescence polarization. inhibition, % at 3.39 µM. hit rate 1.5% among 330,000. AID 463082, 2010;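 active = inhibition above the mean inhibition across the screen plus 3 SD, cut at about 25% in these data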;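 note: inhibitors block binding of the rhodamine activity-based probe so polarization drops; 0% = enzyme with DMSO and 100% = wells lacking pPAFAH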
# PME-1 primary: PME-1 inhibitors via competitive probe labeling, primary screen, biochemical, fluorescence polarization, FP-Rh probe, HTS. Protein phosphatase methylesterase 1 (Homo sapiens), Q9Y570. recombinant PME-1. inhibition, % at 5.9 µM. hit rate 0.53% among 320,000. AID 2130, 2009;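 active = inhibition above the campaign mean of all compounds plus 3 SD, cut at about 26% in these data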;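 note: competitive labeling of PME-1 active site by serine hydrolase directed probe; 0% = PME-1 with DMSO and 100% = wells lacking PME-1 enzyme; inhibitors block probe labeling so polarization falls and inhibition rises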
# PAFAH1B2 inh: PAFAH1B2 enzyme inhibitors, primary screen, biochemical, fluorescence polarization, human. recombinant PAFAH1B2, FP-rhodamine activity probe. inhibition, % at 3.39 µM. hit rate 1.2% among 340,000;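 active = inhibition above the mean of all tested compounds plus 3 SD, cut at about 24% in these data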;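 note: 0% = enzyme with DMSO and 100% = wells lacking PAFAH1B2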
# Target sequence (P68402 whole entry, looked up): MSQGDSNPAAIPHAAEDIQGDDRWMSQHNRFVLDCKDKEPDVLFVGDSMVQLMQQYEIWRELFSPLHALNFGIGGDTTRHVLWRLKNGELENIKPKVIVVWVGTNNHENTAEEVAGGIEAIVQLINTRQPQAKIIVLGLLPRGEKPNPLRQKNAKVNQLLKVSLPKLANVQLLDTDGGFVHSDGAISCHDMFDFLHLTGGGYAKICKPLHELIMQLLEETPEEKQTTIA
# PAFAH2 FP conf: PAFAH2 enzyme inhibitors, confirmation, biochemical, fluorescence polarization, human; shares compounds with PAFAH2 FP inh; recombinant PAFAH2, FP-rhodamine activity probe; inhibition, % at 3.39 µM; hit rate 65% among 2,300;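 active = mean inhibition over three repeats above a set limit taken from the earlier primary screen, cut at about 30% in these data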;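 note: inhibitor blocks binding of rhodamine activity probe so polarization falls; 0% = enzyme with DMSO and 100% = wells lacking PAFAH2 protein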
# An asterisk follows results filed as active; · = not tested or not shown. Only some compounds are listed: those with a hit (about 2.9% of all), similar ones and a draw of the others.
SMILES,PAFAH2 FP inh,Fam108B counter,PAFAH1B3 inh,pPAFAH FP inh,PME-1 primary,PAFAH1B2 inh,PAFAH2 FP conf
CCOC(=O)C1(Cc2ccccc2)CCCN(Cc2ccc(OCC)c(CO)c2)C1 (stereo unspecified),1,1,-4,3,0,4,·
O=C(COC(=O)/C=C/c1ccco1)Nc1cccc([N+](=O)[O-])c1,84*,2,10,7,0,4,85*
Cc1nn(C)c(C)c1S(=O)(=O)N(CC(=O)NCCCN1CCC(C)CC1)c1ccc(C(C)C)cc1,2,0,3,-8,-4,-3,·
Cc1ccc(S(=O)(=O)Nc2cc(=O)[nH]c(SCc3ccc(Cl)cc3)n2)cc1,-12,-16,-7,-3,-21,6,·
CN(c1ccccc1)c1ncnc2c1ncn2C,-2,·,8,·,·,2,·
O=C(COC(=O)/C=C/c1ccc(OC(F)F)cc1)NC1CCCC1,70*,·,7,20,-1,0,74*
CCN1CCN(C(=O)/C=C/c2cccc(Cl)c2)CC1,2,-3,2,2,-1,1,·
CC(/C=C1\N=C(SCc2ccccc2Cl)SC1=O)=C\c1ccccc1,46*,-3,5,9,-3,-1,45*
CC(=O)c1ccc(NC(=O)c2ccc(CNc3c(N4CCOCC4)c(=O)c3=O)cc2)cc1,70*,-4,10,-2,-1,1,63*
O=C1CCN(S(=O)(=O)c2ccccc2)CCN1CCOCc1ccc(C(F)(F)F)cc1,1,2,3,17,1,9,·
N#CCC(=O)Nc1ccc(C(=O)OCC(=O)NCCCc2ccccc2)cc1,38*,-8,0,10,-19,1,30*
O=C(Cc1ccc(Cl)cc1)NC1CC1,2,-5,1,1,7,1,·
CC(NC(=O)COc1ccccc1)C(=O)N1CCN(c2ccccc2)CC1 (stereo unspecified),-1,·,9,0,-3,6,·
CCCCOC(=O)c1ccc(NC(C)=O)cc1,-3,-9,9,-5,-1,-4,·
CC(=O)c1ccc(NC(=O)c2ccc(CNc3c(N4CCCC4)c(=O)c3=O)cc2)cc1,62*,-3,-5,7,-2,7,65*
COc1ccc([N+](=O)[O-])c(OC)c1C(=O)NC(=O)Nc1nc(C)nc(C)n1,6,-2,9,7,-2,3,·
O=C(COC(=O)Cc1ccc(F)cc1)NC1CCCCCC1,20,·,3,·,·,5,·
COc1cccc(NC(=O)COC(=O)c2c(F)cccc2Cl)c1,61*,2,4,6,5,4,59*
Brc1ccccc1OCCCCn1cnc2ccccc21,35*,1,2,2,-1,4,4
Cc1cc(Br)ccc1OCC(=O)NNC(=O)Cc1ccccc1,14,4,-4,2,0,1,·
Cc1ccc(S(=O)(=O)c2cc(Nc3ccccc3)ccc2O)cc1,18,4,-1,19,5,4,·
Cc1ccc(C(=O)N2CCN(c3ccc(C(F)(F)F)cn3)CC2)o1,3,·,11,7,·,9,·
NC(=O)COc1c(-c2ccc(Br)o2)oc2ccccc2c1=O,31*,7,1,2,-6,-2,4
Cc1ccc(C(=O)N2CCN(Cc3ccccc3)CC2)cc1S(=O)(=O)N1CCOCC1,6,·,4,·,·,4,·
C=CCn1c(O)c(C=Nc2ccc(Cc3ccncc3)cc2)c(=O)[nH]c1=S,32*,1,4,9,-32,7,21
SMILES,PAFAH2 FP inh,Fam108B counter,PAFAH1B3 inh,pPAFAH FP inh,PME-1 primary,PAFAH1B2 inh,PAFAH2 FP conf
Nc1ccc(C(=O)OCC(=O)Nc2ccc3c(c2)OCO3)cc1[N+](=O)[O-],65*,3,9,5,13,8,49*
O=[N+]([O-])c1ccc(O)c(/C=N/Nc2ccccc2Cl)c1,74*,4,11,16,5,3,62*
CCOc1ncccc1C(=O)OCC(=O)NCc1cccs1,40*,·,6,15,·,3,27
COc1cc(NC(=O)COC(=O)C2CC2)c(C)cc1[N+](=O)[O-],46*,0,5,-1,4,-2,28
Cc1nn(-c2ccccc2)c(C)c1NC(=O)COC(=O)c1ccc(NC(=O)CC#N)cc1,33*,-9,-2,17,-16,-5,24
Cc1ccccc1-c1nnc(SCC(=O)N(C)C2CCS(=O)(=O)C2)n1C (stereo unspecified),0,·,-2,3,·,1,·
CCOc1ncccc1C(=O)OCC(=O)NC1CCCCCC1,84*,·,-2,·,·,4,79*
Cc1ccc(N2CC(C(=O)Nc3c4c(nn3C(C)(C)C)CS(=O)(=O)C4)CC2=O)cc1C (stereo unspecified),158*,-1,-3,5,4,-3,0
Cc1cc(C(=O)OCC(=O)Nc2ccccc2C#N)c(C)o1,43*,·,2,·,·,1,32*
C[C@H](NC(=O)C1CC(=O)N(c2ccc(F)cc2)C1)C(=O)N1CCCCC1 (stereo partly specified),30*,-2,-1,-5,-8,2,5
O=C(CN1C(=O)S/C(=C\c2ccccc2)C1=O)Nc1cc([N+](=O)[O-])ccc1O,57*,4,15,24,11,16,43*
O=C1C(Cl)=C(N2CCCC2)C(=O)N1c1ccccc1F,-18,-2,3,7,-4,4,·
COc1ccccc1NS(=O)(=O)c1ccc(C(=O)Nc2ncccc2O)cc1,55*,·,3,3,6,6,46*
Cc1ccc(OCc2nnc(NC(=O)c3ccco3)s2)c(C)c1,11,-6,-4,9,-7,7,·
CCC(=O)c1ccc(OC(=O)N2CCOCC2)cc1,35*,-4,5,24,-7,1,21
O=C(O)CCN1C(=O)c2ccc(NC(=O)C(c3ccccc3)c3ccccc3)cc2C1=O,8,0,8,-1,-1,6,·
Cc1ccc(C(=O)OCC(=O)NCCc2ccc(F)cc2)cc1S(=O)(=O)N1CCOCC1,47*,·,-5,15,·,6,37*
O=C(COC(=O)CC1CCCC1)Nc1ccc(Br)cc1F,47*,·,-2,22,·,-1,41*
CC(C)C(=O)NC(=O)COC(=O)/C=C/c1cccs1,53*,-1,7,5,-4,2,42*
Cc1nn(-c2ccccc2)c2nc(C(F)F)cc(C(F)F)c12,4,·,4,2,6,-1,·
COc1ccc(OC)c(/C=C/C(=O)OCC(=O)NC2CCCCCCC2)c1,90*,·,5,20,11,8,86*
